# In all, about 96,000 compounds went through this assay and about 19,000 (20%) were called active.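 Rule for the calls: active = blocking of liver enzyme CYP2C9 beyond about 50% at 5 µM (limit read from the data); inactive = the rest.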 Not all results are given here.
# Target: Cytochrome P450 2C9 (Homo sapiens) (UniProt P11712)
# Test: blockers of cytochrome P450 2C9 activity – biochemical, luminescence, ADME assay, primary screen (AID 777)
# Details: CYP2C9 Supersomes, luciferin-H conversion, at 5 µM, active compounds read high
# Chain of Cytochrome P450 2C9 (Homo sapiens) (P11712 whole entry, looked up): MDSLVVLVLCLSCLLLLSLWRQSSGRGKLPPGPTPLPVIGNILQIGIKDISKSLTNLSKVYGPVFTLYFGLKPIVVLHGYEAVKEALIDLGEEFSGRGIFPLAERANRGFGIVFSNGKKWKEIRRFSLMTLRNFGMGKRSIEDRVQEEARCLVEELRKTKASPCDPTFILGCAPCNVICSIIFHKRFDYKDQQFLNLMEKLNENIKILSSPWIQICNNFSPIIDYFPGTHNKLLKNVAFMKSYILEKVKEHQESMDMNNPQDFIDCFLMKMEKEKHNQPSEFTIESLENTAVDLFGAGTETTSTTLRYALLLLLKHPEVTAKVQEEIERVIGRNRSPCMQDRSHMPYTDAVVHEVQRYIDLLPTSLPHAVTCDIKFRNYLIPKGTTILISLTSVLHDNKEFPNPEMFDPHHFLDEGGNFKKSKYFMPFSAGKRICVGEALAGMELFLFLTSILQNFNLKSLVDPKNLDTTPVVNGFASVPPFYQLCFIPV
row,Structure (SMILES),inhibition
1,CC(C)(C)n1nnnc1C(c1cccs1)N(Cc1cccnc1)CC1CCCO1 (stereo unspecified),19.7% (inactive)
2,CC(C)(C)c1ccc(C(=O)NNC(=O)Cc2ccccc2)cc1,6.1% (inactive)
3,O=C(O)CCC(=O)NCc1ccc2[nH]c3c(c2c1)CCCC3,-5.1% (inactive)
4,COc1ccc(-c2nnc(SCC(=O)NC3CCCCC3)o2)cc1OC,7% (inactive)
5,CNC(=O)c1c(NC(NC(=O)c2ccco2)C(=O)c2ccc(Cl)cc2)sc2c1CCCC2 (stereo unspecified),46.5% (inactive)
6,Cc1cccc(S(=O)(=O)CC(=O)Nc2nc(-c3ccccc3)cs2)c1,91.4% (active)
7,CCn1c(COc2cccc(OC)c2)nnc1SCC(=O)N1CCOCC1,15.4% (inactive)
8,COc1ccc2c(c1)CCc1c(C(=O)N3CCCC3)noc1-2,-6.1% (inactive)
9,Cc1ccc(C(C)C)c(OCc2nnc(SCC(=O)Nc3nccs3)n2C)c1,3.8% (inactive)
10,COc1ccc(S(=O)(=O)N(CCCN2CCCC2=O)Cc2cc3c(C)ccc(C)c3[nH]c2=O)cc1,85.6% (active)
11,Cc1cc(NC(=O)c2cccc(N3C(=O)CCC3=O)c2)no1,3.5% (inactive)
12,CN(CC(=O)NC1CCCCC1)S(=O)(=O)c1cccc2cccnc12,-46% (inactive)
13,CC(Sc1nc2ccccc2c(=O)n1Cc1ccco1)C(=O)c1ccccc1 (stereo unspecified),88.2% (active)
14,O=C(Cc1cccc2ccccc12)Nc1ccc2oc(-c3ccccc3)nc2c1,20.1% (inactive)
15,CCCS(=O)(=O)N1CCCC(C(=O)N2CCN(c3ccccc3)CC2)C1 (stereo unspecified),-1.6% (inactive)
16,COC(=O)COc1ccc(S(=O)(=O)N2CCOCC2)cc1,-8.2% (inactive)
17,CC(=O)Oc1cccc(N2C(=O)C3CC=C(Cl)CC3C2=O)c1 (stereo unspecified),3.2% (inactive)
18,N#CCCN1CCN(S(=O)(=O)c2ccc(S(=O)(=O)N3CCCC3)cc2)CC1,16.2% (inactive)
19,CC1CN(Cc2nc3c(c(=O)n(C)c(=O)n3C)n2Cc2cccc(Cl)c2)CC(C)O1 (stereo unspecified),28% (inactive)
20,N#Cc1nc(Cc2cccc3ccccc23)oc1NCc1ccc2c(c1)OCO2,63.7% (active)
21,COC(=O)c1ccc(CSc2ccc3nnc(-c4ccccc4)n3n2)o1,96.2% (active)
22,CCC1CCCCN1CCCNC(=O)Cn1nc(-c2ccccc2)ccc1=O (stereo unspecified),9.1% (inactive)
23,CCN1C(=O)c2cccc3c(N)ccc1c23,7.7% (inactive)
24,COC(C)(C)[C@]12CC(O)(C(C)C)ON1[C@H]1CCCCC1N2O (stereo partly specified),-1.4% (inactive)
25,Cc1ccc(S(=O)(=O)N2CCN(S(=O)(=O)N3CCOCC3)CC2)cc1,-55.7% (inactive)
26,Cc1[nH][nH]c(=O)c1C(c1ccc(-c2ccc(Cl)cc2)o1)c1c(C)[nH][nH]c1=O,22.5% (inactive)

# From PubChem BioAssay AID777 (Sanford-Burnham Center for Chemical Genomics, 2007)
